A number with no mark means an inactive call.
tested on: Caenorhabditis elegans L1 (N2); assay: survival and reproduction score of C. elegans L1 (0: 0-10 living worms, 1: 11-20, 2: 21-50, 3: >50, 4: overgrown) (score 0-4); higher = more worms, less nematicidal, active = 1 or less; extreme values may be limits of the assay; conditions: 60 µM; 6 days; temperature: 20 °C
In short: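 In liquid NGM with E. coli HB101, approximately 20 synchronized C. elegans N2 L1s per 96-well well were exposed to compound at 60 µM final (0.6% v/v DMSO) for 6 days at 20 °C with shaking at 200 rpm in sealed plates. Survival and reproduction were judged under a dissection microscope as an ordinal rating of living worms per well. Ratings went from 0 (0–10 worms) to 4 (overgrown, starved) and were averaged over two biological replicates.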

Structure (SMILES)	survival and reproduction score
Cc1ccc(-c2noc(COc3ccc(Cl)cc3C)n2)cc1	2
Cc1ccc(OC(C)c2nc(-c3cccnc3)no2)cc1 (stereo not given)	4
CCCC(=O)Nc1ccccc1-c1nc(-c2ccncc2)no1	4
O=C(CSc1nnc(-c2ccccc2)o1)c1ccc(Br)cc1	4
CCCCc1nc(-c2ccc(-c3ccc(C)cc3)nc2OC)no1	4
Brc1cccc(-c2nc(-c3ccccc3)no2)c1	0 (active)
O=C(CSc1nnc(-c2ccco2)o1)Nc1cc(Cl)ccc1Cl	4
Cc1ccccc1-c1noc(-c2ccc(F)cc2)n1	4
Brc1ccc(-c2noc(COc3ccccc3)n2)cc1	4
O=C(CSc1nnc(-c2cccc(Br)c2)o1)Nc1ccccn1	4
Cc1ccc(OCc2nc(-c3ccccc3)no2)c(Br)c1	4
Brc1ccc(-c2noc(-c3cccs3)n2)o1	0 (active)
Cc1ccc(OCc2nc(-c3ccc(Cl)cc3)no2)cc1C	4
CCOc1nc(-c2ccccc2)ccc1-c1noc(-c2cccc(OC)c2)n1	4
O=C(CSc1nnc(-c2cccc(F)c2)o1)Nc1ccccc1C(=O)c1ccccc1	4
Brc1ccc(OCc2nc(-c3ccncc3)no2)cc1	4
O=C(CSc1nnc(-c2ccco2)o1)Nc1cccc(C(F)(F)F)c1	4
Cc1ccccc1-c1noc(-c2ccccc2OCC(N)=O)n1	4
Cc1ccccc1OCc1nc(-c2cccc(C(F)(F)F)c2)no1	4
Clc1ccc(-c2nc(C3CCCCC3)no2)cc1	4

— the supplement of paper PMC11219838
